This is part of a sample that, as a whole, favours compounds with a hit. Of some 83,000 tested, about 20% had one in any assay.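 Cells were grown in 96-well plates and exposed to the test compound at a single concentration for 48 hours; results are reported as percent growth, with values below 10 considered active.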 Active and inactive are the calls of the source.
Experiments:
Experiment in all cases: NCI-60 one-dose screen, 48 h (100 = growth as untreated, 0 = no growth, -100 = all killed)
Details in all cases: 10 µM unless noted
HCT-15 colon = tested on: HCT-15 colon
HT29 colon = tested on: HT29 colon
SNB-75 CNS = tested on: SNB-75 CNS
SNB-19 CNS = tested on: SNB-19 CNS
U251 CNS = tested on: U251 CNS
PC-3 prostate = tested on: PC-3 prostate
SK-MEL-5 melanoma = tested on: SK-MEL-5 melanoma
UACC-62 melanoma = tested on: UACC-62 melanoma
LOX IMVI melanoma = tested on: LOX IMVI melanoma
SK-MEL-28 melanoma = tested on: SK-MEL-28 melanoma
SK-MEL-2 melanoma = tested on: SK-MEL-2 melanoma
EKVX NSCLC = tested on: EKVX NSCLC
SN12C renal = tested on: SN12C renal
UO-31 renal = tested on: UO-31 renal
TK-10 renal = tested on: TK-10 renal
ACHN renal = tested on: ACHN renal
CAKI-1 renal = tested on: CAKI-1 renal
A498 renal = tested on: A498 renal
CCRF-CEM leukemia = tested on: CCRF-CEM leukemia
MOLT-4 leukemia = tested on: MOLT-4 leukemia

Measured: growth

CCCCc1nc(Cl)c(C2CC(c3ccc(S(N)(=O)=O)cc3)=NN2c2ccc(C#N)cc2)[nH]1 (stereo not given)
inactive: HCT-15 colon 97% | HT29 colon 100% | SNB-75 CNS 87.5% | SNB-19 CNS 84.9% | U251 CNS 76.7% | PC-3 prostate 69.4% | SK-MEL-5 melanoma 78.3% | UACC-62 melanoma 68% | LOX IMVI melanoma 86.6% | SK-MEL-28 melanoma 107% | SK-MEL-2 melanoma 91% | EKVX NSCLC 89.5% | SN12C renal 83% | UO-31 renal 70.5% | TK-10 renal 100% | ACHN renal 101% | CAKI-1 renal 67.6% | A498 renal 74.2% | CCRF-CEM leukemia 86.8% | MOLT-4 leukemia 76.1%

CN(C)c1nc(-c2cccs2)n2nc(-c3ccc(Cl)cc3)cc2n1
inactive: HCT-15 colon 92% | HT29 colon 33.2% | SNB-19 CNS 21.1% | PC-3 prostate 47.1% | SK-MEL-5 melanoma 64.2% | UACC-62 melanoma 70.7% | LOX IMVI melanoma 26.5% | SK-MEL-28 melanoma 79.2% | SK-MEL-2 melanoma 67% | EKVX NSCLC 49.6% | SN12C renal 44.9% | CAKI-1 renal 18.8% | CCRF-CEM leukemia 73.8% | MOLT-4 leukemia 82.1%
active: SNB-75 CNS -50.4% | U251 CNS 7.58% | UO-31 renal -63.9% | TK-10 renal -23.1% | ACHN renal -21.1% | A498 renal -11.4%

O=C(Nc1ccc(Br)cc1)c1ccc(Cl)c(Cl)c1
inactive: HCT-15 colon 32.3% | HT29 colon 40.1% | SNB-75 CNS 38.6% | SNB-19 CNS 35% | U251 CNS 32.4% | SK-MEL-5 melanoma 49.4% | UACC-62 melanoma 43.6% | LOX IMVI melanoma 33.3% | SK-MEL-28 melanoma 73% | SK-MEL-2 melanoma 102% | EKVX NSCLC 24% | SN12C renal 60.7% | UO-31 renal 59.1% | TK-10 renal 107% | ACHN renal 18.1% | A498 renal 65.7% | MOLT-4 leukemia 23.3%
active: PC-3 prostate -22% | CAKI-1 renal 8.9% | CCRF-CEM leukemia 1.53%

CC(C)CC(=O)C(CCc1ccccn1)C(C)C (stereo not given)
inactive: HCT-15 colon 101% | HT29 colon 98.3% | SNB-75 CNS 111% | SNB-19 CNS 108% | U251 CNS 107% | PC-3 prostate 99.7% | SK-MEL-5 melanoma 103% | UACC-62 melanoma 103% | LOX IMVI melanoma 96.5% | SK-MEL-28 melanoma 109% | SK-MEL-2 melanoma 103% | EKVX NSCLC 99.4% | SN12C renal 107% | UO-31 renal 103% | TK-10 renal 102% | ACHN renal 101% | CAKI-1 renal 79% | A498 renal 91.8% | CCRF-CEM leukemia 97.2% | MOLT-4 leukemia 108%

CCNC(=O)c1ccc2c(c1)nc(-c1ccc(Cl)cc1)n2-c1cc(C(C)(C)C)[nH]n1
inactive: HCT-15 colon 45.2% | HT29 colon 26% | SNB-75 CNS 34.2% | SNB-19 CNS 60.5% | U251 CNS 46.5% | PC-3 prostate 44% | SK-MEL-5 melanoma 11.5% | UACC-62 melanoma 38.6% | LOX IMVI melanoma 33.1% | SK-MEL-28 melanoma 41.6% | SK-MEL-2 melanoma 46.6% | EKVX NSCLC 42.8% | SN12C renal 76.4% | UO-31 renal 37.5% | TK-10 renal 89.7% | ACHN renal 52% | CAKI-1 renal 18.5% | A498 renal 57.9% | CCRF-CEM leukemia 34.3% | MOLT-4 leukemia 20.9%

COc1cc(C2C(C#N)=C(N)Oc3cc4c(cc32)OCO4)cc2c1OCO2 (stereo not given)
active: HT29 colon 9.21% | SNB-75 CNS -9.64% | A498 renal 8.65%
inactive: HCT-15 colon 21.5% | SNB-19 CNS 45.7% | U251 CNS 28.4% | PC-3 prostate 27.9% | SK-MEL-5 melanoma 19.8% | UACC-62 melanoma 30.7% | LOX IMVI melanoma 38.3% | SK-MEL-28 melanoma 41.7% | SK-MEL-2 melanoma 56.6% | EKVX NSCLC 55.7% | SN12C renal 35.2% | UO-31 renal 46.3% | TK-10 renal 72.1% | ACHN renal 35% | CAKI-1 renal 60.8% | CCRF-CEM leukemia 18.2% | MOLT-4 leukemia 20.3%

CCOCCNc1ccc(S(=O)(=O)c2ccc(N)cc2)cc1N
inactive: HCT-15 colon 109% | HT29 colon 114% | SNB-75 CNS 96.7% | SNB-19 CNS 114% | U251 CNS 98.2% | PC-3 prostate 111% | SK-MEL-5 melanoma 102% | UACC-62 melanoma 95.1% | LOX IMVI melanoma 91.1% | SK-MEL-28 melanoma 112% | SK-MEL-2 melanoma 111% | EKVX NSCLC 86.6% | SN12C renal 110% | UO-31 renal 90.8% | TK-10 renal 111% | ACHN renal 106% | CAKI-1 renal 86.7% | A498 renal 83.2% | CCRF-CEM leukemia 96% | MOLT-4 leukemia 107%

COc1cc(/C=C/c2cc(/C=C/c3ccc(O)c(OC)c3)n(C(=O)Nc3ccc(F)c(Cl)c3)n2)ccc1O
inactive: TK-10 renal 24%
active: HCT-15 colon 6.64% | HT29 colon -33.6% | SNB-75 CNS -12.6% | SNB-19 CNS 4.42% | U251 CNS -1.59% | PC-3 prostate -14.3% | SK-MEL-5 melanoma -73.9% | UACC-62 melanoma -37.4% | LOX IMVI melanoma -20.9% | SK-MEL-28 melanoma 7.89% | SK-MEL-2 melanoma -25% | EKVX NSCLC -17.7% | SN12C renal 2.06% | UO-31 renal -17% | ACHN renal 5.73% | CAKI-1 renal -39.1% | A498 renal -13.6% | CCRF-CEM leukemia 0.872% | MOLT-4 leukemia -17.7%

CCN1C(=O)N(CC)C2C1NN=c1s/c(=C\c3ccco3)c(=O)n12 (stereo not given)
active: HT29 colon 8.57% | SNB-75 CNS -1.06%
inactive: HCT-15 colon 19.9% | SNB-19 CNS 22.7% | U251 CNS 22.7% | PC-3 prostate 17.7% | SK-MEL-5 melanoma 12.8% | UACC-62 melanoma 29.2% | LOX IMVI melanoma 40.4% | SK-MEL-28 melanoma 58.9% | SK-MEL-2 melanoma 30% | EKVX NSCLC 36.3% | SN12C renal 47.5% | UO-31 renal 60% | TK-10 renal 57.6% | ACHN renal 54.9% | CAKI-1 renal 46% | A498 renal 21.5% | CCRF-CEM leukemia 10% | MOLT-4 leukemia 31.7%

CCCCCCCCCCCCC1CCC(=O)O1 (stereo not given)
inactive: HCT-15 colon 91.7% | HT29 colon 90.6% | SNB-75 CNS 95% | SNB-19 CNS 98.3% | U251 CNS 101% | PC-3 prostate 95.8% | SK-MEL-5 melanoma 99.7% | UACC-62 melanoma 98.5% | LOX IMVI melanoma 93.5% | SK-MEL-28 melanoma 96.4% | SK-MEL-2 melanoma 103% | EKVX NSCLC 92.7% | SN12C renal 98.9% | UO-31 renal 92.5% | TK-10 renal 102% | ACHN renal 97.3% | CAKI-1 renal 91.6% | A498 renal 96.2% | CCRF-CEM leukemia 105% | MOLT-4 leukemia 95.5%

Cc1cc([N+](=O)[O-])c(C)cc1N
inactive: HCT-15 colon 105% | HT29 colon 92.1% | SNB-75 CNS 86.7% | SNB-19 CNS 108% | U251 CNS 103% | PC-3 prostate 88.6% | SK-MEL-5 melanoma 98.4% | UACC-62 melanoma 95.5% | LOX IMVI melanoma 100% | SK-MEL-28 melanoma 103% | SK-MEL-2 melanoma 107% | EKVX NSCLC 101% | SN12C renal 106% | UO-31 renal 77.6% | TK-10 renal 102% | ACHN renal 103% | CAKI-1 renal 92.8% | A498 renal 87.2% | CCRF-CEM leukemia 106% | MOLT-4 leukemia 101%

Clc1cccc(CNc2c3ccccc3nc3ccccc23)c1
inactive: HCT-15 colon 14% | SNB-75 CNS 68.7% | SNB-19 CNS 26.4% | U251 CNS 22.7% | PC-3 prostate 23.5% | SK-MEL-5 melanoma 66.2% | UACC-62 melanoma 52.6% | SK-MEL-28 melanoma 66.2% | SK-MEL-2 melanoma 77.3% | EKVX NSCLC 27.2% | SN12C renal 23.6% | UO-31 renal 16% | TK-10 renal 52.1% | ACHN renal 15.7% | CAKI-1 renal 28.2% | CCRF-CEM leukemia 18.1%
active: HT29 colon 8.62% | LOX IMVI melanoma 1.75% | A498 renal -3.08% | MOLT-4 leukemia 1.13%

Cc1ccc(Nc2cccc3ccccc23)cc1
inactive: HCT-15 colon 79.1% | HT29 colon 83.9% | SNB-75 CNS 79.7% | SNB-19 CNS 90.3% | U251 CNS 90.8% | PC-3 prostate 73.9% | SK-MEL-5 melanoma 96.1% | UACC-62 melanoma 85.4% | LOX IMVI melanoma 79.9% | SK-MEL-28 melanoma 98.5% | SK-MEL-2 melanoma 93.3% | EKVX NSCLC 101% | SN12C renal 96.6% | UO-31 renal 45.5% | TK-10 renal 59.7% | ACHN renal 84.8% | CAKI-1 renal 63.3% | A498 renal 83.3% | CCRF-CEM leukemia 84.8% | MOLT-4 leukemia 77.3%

CN1CCCN(CCNc2nccc(-c3c(-c4cccc(O)c4)nc4sccn34)n2)S1(=O)=O
active: UACC-62 melanoma -12.6% | CAKI-1 renal -25%
inactive: HCT-15 colon 33.7% | HT29 colon 38.7% | SNB-75 CNS 12.9% | SNB-19 CNS 99.4% | U251 CNS 56.6% | PC-3 prostate 30.3% | SK-MEL-5 melanoma 37.7% | LOX IMVI melanoma 14.2% | SK-MEL-28 melanoma 18.1% | SK-MEL-2 melanoma 22.1% | EKVX NSCLC 84.9% | SN12C renal 38.1% | UO-31 renal 25.2% | TK-10 renal 92.4% | ACHN renal 22.9% | A498 renal 58.8% | CCRF-CEM leukemia 31.3% | MOLT-4 leukemia 37.8%

O=S1(=O)NCCN1CCNc1nccc(-c2c(-c3cccc(O)c3)nc3sccn23)n1
active: UACC-62 melanoma 6.31%
inactive: HCT-15 colon 127% | HT29 colon 71.6% | SNB-75 CNS 73.3% | SNB-19 CNS 122% | U251 CNS 120% | PC-3 prostate 78.5% | SK-MEL-5 melanoma 94.4% | LOX IMVI melanoma 55% | SK-MEL-28 melanoma 31.3% | SK-MEL-2 melanoma 72.1% | EKVX NSCLC 111% | SN12C renal 95.2% | UO-31 renal 116% | TK-10 renal 130% | ACHN renal 97% | CAKI-1 renal 80.8% | A498 renal 118% | CCRF-CEM leukemia 88.1% | MOLT-4 leukemia 110%
